From PubChem BioAssay (EPA / NIEHS)
Inconclusive results are not listed. Calls of active or inactive are those of the source. How the source made its calls: active means hit-call score of the fitted dose curve at least 0.9, where 1 is the maximum; inconclusive means response in the unintended direction; inactive means score below 0.9.

The molecules below were run against chimpanzee Androgen Receptor (AR), AR (gene 747460) (UniProt O97775) (assay: NVS_NR_cAR: NovaScreen (NVS) Nuclear Receptor Binding Assay for chimpanzee Androgen Receptor (AR) (AID 2283346);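 further: a loss of bound radioligand signal versus DMSO counts as binding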).
Description: NVS_NR_cAR is a biochemical, single-readout assay that uses extracted gene-proteins from Sf9/Sf21 in a cell-free assay. Measurements were taken 72 hours after chemical dosing in a 96-well plate.NVS_NR_cAR is one of one assay component(s) measured or calculated from the NVS_NR_cAR assay. It is designed to make measurements of radioligand binding, a form of binding reporter, as detected with scintillation counting signals by Lysate-based radiodetection technology.Data from the assay component NVS_NR_cAR was analyzed into 1 assay endpoint. This assay endpoint, NVS_NR_cAR, was analyzed in the positive analysis fitting direction relative to DMSO as the negative control and baseline of activity. Using a type of binding reporter, loss-of-signal activity can be used to understand changes in the binding as they relate to the gene AR. Furthermore, this assay endpoint can be referred to as a primary readout, because the performed assay has only produced 1 assay endpoint. To generalize the intended target to other relatable targets, this assay endpoint is annotated to the nuclear receptor intended target family, where the subfamily is steroidal.
Binding assays used specific radioligands (tritiated, iodinated) with non-radioactive competitive displacement ligands in agonist or antagonist protocols (as indicated) and various reference compounds and inhibitors to titrate specific binding to receptors and transporters. Most enzyme assays (CYPs, kinases, phosphatases, proteases, HDACs) used recombinant protein and specific substrates (fluorescence mostly, some colorimetric and radioactive) and inhibitors, followed by a biochemical separation of substrate and product. All assays for the biochemical HTS were initially run in duplicate at a single concentration (10 uM for CYP450 assays and 25 uM for all others). […] Each assay was run with positive and negative controls, and concurrent controls on every plate. The follow-up (secondary) screen tested active chemical-pairs in concentration series, as well as a few additional assays not tested in the primary screen, some selected negative inactives, and several cases re-run in the concentration series for confirmatory purposes.

chimpanzee Androgen Receptor (AR), AR (gene 747460), sequence (O97775 whole entry, looked up): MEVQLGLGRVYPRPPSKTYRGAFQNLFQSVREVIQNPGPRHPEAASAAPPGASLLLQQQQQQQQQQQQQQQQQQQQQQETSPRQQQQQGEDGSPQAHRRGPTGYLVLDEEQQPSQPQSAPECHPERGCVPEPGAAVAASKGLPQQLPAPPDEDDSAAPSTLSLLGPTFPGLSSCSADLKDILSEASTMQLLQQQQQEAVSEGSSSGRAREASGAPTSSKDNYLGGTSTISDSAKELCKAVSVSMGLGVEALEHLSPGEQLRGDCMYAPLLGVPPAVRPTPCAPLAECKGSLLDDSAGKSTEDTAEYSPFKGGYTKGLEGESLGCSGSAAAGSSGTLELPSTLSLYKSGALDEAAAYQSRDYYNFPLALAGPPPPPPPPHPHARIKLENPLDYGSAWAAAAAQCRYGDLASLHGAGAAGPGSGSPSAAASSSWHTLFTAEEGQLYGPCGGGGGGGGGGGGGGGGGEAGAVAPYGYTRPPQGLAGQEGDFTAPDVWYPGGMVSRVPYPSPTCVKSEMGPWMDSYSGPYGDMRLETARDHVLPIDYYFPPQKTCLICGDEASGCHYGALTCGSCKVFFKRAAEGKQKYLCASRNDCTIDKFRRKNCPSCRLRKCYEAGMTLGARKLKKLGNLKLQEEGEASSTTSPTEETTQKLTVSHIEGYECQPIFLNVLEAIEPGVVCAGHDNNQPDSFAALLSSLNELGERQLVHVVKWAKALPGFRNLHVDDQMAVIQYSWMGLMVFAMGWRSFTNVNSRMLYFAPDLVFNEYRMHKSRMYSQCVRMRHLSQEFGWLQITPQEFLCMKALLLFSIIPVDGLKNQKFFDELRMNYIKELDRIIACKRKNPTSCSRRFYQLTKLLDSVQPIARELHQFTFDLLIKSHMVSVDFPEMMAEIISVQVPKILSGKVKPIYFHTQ

Row | SMILES | outcome | AC50
1 | CCN(CC)c1ccc(C(=C2C=CC(=[N+](CC)CC)C=C2)c2ccc(S(=O)(=O)O)cc2S(=O)(=O)[O-])cc1 | inactive | –
2 | CC(C)C[C@H]1C(=O)N2CCC[C@H]2[C@]2(O)O[C@](NC(=O)[C@@H]3C=C4c5cccc6[nH]c(Br)c(c56)C[C@H]4N(C)C3)(C(C)C)C(=O)N12 | – | 1050 nM (active)
3 | CC(C)=CCCC(C)=CCCC(C)=CCO | inactive | –
4 | C#C[C@]1(O)CC[C@H]2[C@@H]3CCC4=Cc5oncc5C[C@]4(C)[C@H]3CC[C@@]21C | inactive | –
5 | O=Nc1ccc(Nc2ccccc2)cc1 | inactive | –
6 | C=CC(C)(O)CCC=C(C)CCC=C(C)C (centres undefined) | inactive | –
7 | Cc1ccc(C(C)C)cc1O | – | 10600 nM (active)
8 | OCCOCCOCCOCCO | inactive | –
9 | CCCCCCCCCCCCCCCC(=O)OC[C@H](O)[C@H]1OC(=O)C(O)=C1O | inactive | –
10 | O=c1[nH]nnc2ccccc12 | inactive | –
11 | O=C1OC2(c3cc(Br)c(O)c(Br)c3Oc3c2cc(Br)c(O)c3Br)c2c(Cl)c(Cl)c(Cl)c(Cl)c21 | inactive | –
12 | O=C(Oc1ccccc1)c1ccc(O)cc1 | inactive | –
13 | CC(=O)O[C@]1(C(C)=O)CC[C@H]2[C@@H]3C[C@H](C)C4=CC(=O)CC[C@]4(C)[C@H]3CC[C@@]21C | – | 422 nM (active)
14 | O=C1C(c2[nH]c3ccc(S(=O)(=O)O)cc3c2O)=Nc2ccc(S(=O)(=O)O)cc21 | inactive | –
